Laboratory results: PubChem BioAssay AID588342 (National Center for Advancing Translational Sciences (NCATS), 2011)
Hit rate of the full screen: of about 360,000 compounds, about 25,000 (6.9%) were called active. Not shown: some 9% with an inconclusive outcome. Calls come from the whole dose curve; as a rule, active = well fitted inhibition curve with a large enough effect; inconclusive = small, poorly fitted or top-dose-only effect; inactive = flat fitted curve, though single readings scatter. Many of the other results were omitted from the sample, so actives are more common in it than they were.

target: Luciferin 4-monooxygenase (Photinus pyralis) (UniProt P08659); assay: qHTS profiling assay for firefly luciferase inhibitor/activator using purifed enzyme and Km concentrations of substrates (counterscreen for miR-21 project); settings: purified FLuc, luminescence inhibition; series mostly up to 57.5 µM; activity change, negative = inhibition: at the top concentration; note: nearly all actives have a fitted effect of over 55% in size;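 for activity change, negative = inhibition: plate controls were vehicle for no effect and reference inhibitor for full effect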
Sequence (P08659 whole entry, looked up): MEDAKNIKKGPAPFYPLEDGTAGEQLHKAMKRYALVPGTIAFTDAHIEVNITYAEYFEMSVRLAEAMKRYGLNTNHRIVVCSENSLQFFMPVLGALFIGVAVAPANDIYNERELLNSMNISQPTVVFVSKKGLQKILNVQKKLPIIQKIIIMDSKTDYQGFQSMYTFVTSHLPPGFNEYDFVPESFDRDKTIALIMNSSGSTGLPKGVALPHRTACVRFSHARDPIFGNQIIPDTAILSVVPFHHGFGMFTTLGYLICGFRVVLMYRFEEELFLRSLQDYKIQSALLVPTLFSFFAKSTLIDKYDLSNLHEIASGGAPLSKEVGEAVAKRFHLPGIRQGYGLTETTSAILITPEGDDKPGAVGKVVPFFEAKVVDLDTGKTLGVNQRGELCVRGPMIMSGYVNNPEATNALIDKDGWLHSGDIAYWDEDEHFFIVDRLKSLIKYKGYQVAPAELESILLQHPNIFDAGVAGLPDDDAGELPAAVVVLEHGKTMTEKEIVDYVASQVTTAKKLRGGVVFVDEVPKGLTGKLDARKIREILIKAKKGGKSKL
Source text: MLPCN Grant: 1 R21 NS059478-01 (miR-21 grant) Assay Provider: NCGC NCGC Assay Overview: Firefly (Photinus pyralis) luciferase is one of the most commonly used transcriptional reporters for a number of reasons. It is considered one of the more dynamically responsive reporters -that is, responsive to changes in reporter transcription - as it requires no post-translational modifications and is enzymatically active directly after protein synthesis (Wood, 1998). Additionally, the half-life of the luciferase protein is short relative to other reporter-gene products (Wood, 1995). Whereas reporters with long half-lives potentially allow for increased signal due to accumulation of reporter-gene product, once accumulated in the cell, dynamic changes in reporter-gene expression may be difficult to detect(Fan and Wood, 2007; Almond et al., 2004). It has been shown that wild-type P. pyralis luciferase has a half-life of approximately […] hours in mammalian cells (Thompson et al., 1991). Firefly luciferase reporter-gene assays are also generally considered one of the most sensitive assay types (Wood, 1995; Wood, 1998). Although light produced in a bioluminescence reaction is of lower intensity than that produced during fluorescence emission, this is offset by little to no background light inherent to luminescent assays. Thus the luciferase reporter can be expressed at much lower levels than fluorescent proteins while still providing robust signal. # However, it was initially observed, in 1991, by Thompson et al., that compounds that resemble the substrates of firefly luciferase (FLuc) can act as competitive inhibitors of the enzyme, and that these compounds, upon interaction with luciferase in the cell, can actually stabilize the protein and increase its half-life. Accumulated intracellular FLuc protein can be measured as an increase in luminescence signal, upon addition of detection reagents (which contain high concentrations of FLuc substrates) commonly used in high-throughput screening. In cell-based reporter gene assays that use FLuc as the reporter gene to quantitate the potential influence of a given compound against the target biology, this apparent increase in luminescence can mistakenly be interpreted as identification of a compound that is active against the target of interest. This is the case for the miR-21 FLuc reporter gene assay used to identify inhibitors of the miR-21 pathway (PubChem AID 2289) - compounds of interest will inhibit miR-21 biogenesis/expression or activity, and are identified by causing an increase in luminescence, due to increased FLuc translation. However, FLuc inhibitory compounds that stabilize the FLuc protein will give an identical read-out, making it difficult to distinguish compounds that are active against the target from those active against FLuc. Previous profiling work to determine the prevalence of compounds that affect FLuc enzymatic activity (PubChem AID 411) identified that ~3% of the MLSMR library (then at ~72K) inhibited FLuc. […] Since the MLSMR had grown to ~350K compounds, and since it was expected that a significant percentage of compounds found active in the miR-21 FLuc assay would be FLuc inhibitors, the library was screened for activity against FLuc using a biochemical assay of purified FLuc and KM concentrations of FLuc substrates (D-luciferin and ATP).
NCGC Assay Protocol Summary: Reagents: 50mM Tris acetate, pH 7.5; 10mM Mg acetate; 10uM D-luciferin (Sigma #L9504); 10uM ATP; 0.01% Tween-20; 0.05% BSA; 10nM P. pyralis luciferase (Sigma #L9506) Control compounds used were two known firefly luciferase inhibitors (compounds (2) and (5) in Auld et al., 2010), and DMSO. […]

Row | Compound | Potency | activity change, negative = inhibition
1 | C=CCN1CCN(C(=O)CCCc2ccccc2)CC1 | 2.13 µM (active) | –
2 | CC(C)C(NS(=O)(=O)c1cccs1)C(=O)Nc1nc(C(C)(C)C)cs1 (centres undefined) | – | 0.0539% (inactive)
3 | Brc1ccccc1C1Nc2cccc3cccc(c23)N1 | – | -1.29% (inactive)
4 | O=C(Nc1ccc2sc3ccccc3c(=O)c2c1)c1ccccc1Cl | 2.13 µM (active) | –
5 | O=C(Cn1c(=O)sc2ccccc21)Nc1nc2c(s1)CCCC2 | – | -4.24% (inactive)
6 | O=C(Nc1ccccc1F)c1cc(S(=O)(=O)N2CCCCC2)cs1 | – | 6.84% [at 2.3 µM] (inactive)
7 | COc1ccc(-c2c(C)nn3c(N4CCC(C(=O)NCCC(C)C)CC4)cc(C)nc23)cc1OC | – | 0.887% (inactive)
8 | COc1ccc(/C(C)=N\NC(=O)c2ccc(-c3ccccc3)cc2)c(F)c1 | – | 1.48% (inactive)
9 | CC(C)c1ccc(-c2nn[nH]n2)cc1 | 6.01 µM (active) | –
10 | O=C(Nc1nc2ccc([N+](=O)[O-])cc2s1)c1ccncc1 | 1.07 µM (active) | –
11 | COCn1c(COc2ccccc2)nc2ccccc21 | 16.9 µM (active) | –
12 | O=C(c1cccc(S(=O)(=O)Nc2ccccc2Cl)c1)N1CCN(C(=O)c2ccco2)CC1 | – | -4.73% (inactive)
13 | CCc1noc(C)c1C(=O)NNC(=O)c1ccc(F)cc1 | – | 6.73% (inactive)
14 | COc1ccc(C(=O)Nc2ccc(CN3CCOCC3)cc2)cc1 | 12 µM (active) | –
15 | CCN1C(=O)c2ccccc2S(=O)c2ccc(C(=O)NCc3ccc(F)cc3)cc21 (centres undefined) | – | 1.08% (inactive)
16 | CCOC(=O)COc1cc(O)c2c(=O)cc(-c3ccccc3)oc2c1 | – | -14.3% (inactive)
17 | CCOC(=O)c1cnc(SCC(=O)Nc2ccccc2C(=O)OC)nc1N | – | -17.3% (inactive)
18 | Cc1ccc2c(c1)C1CN(C)CCC1N2S(=O)(=O)c1cccc(F)c1 (centres undefined) | – | 3% (inactive)
19 | Cc1ccc2c(c1)c1ncnc(N3CCc4ccccc4C3)c1n2C | 13.5 µM (active) | –
20 | COC(=O)[C@@H](NC(=O)Nc1cc(Cl)ccc1C)C(C)C | – | -4.44% (inactive)
21 | CCOCCCN(C(=O)Cn1nnc(-c2ccc(OC)c(OC)c2)n1)C(CC)C(=O)NC1CCCC1 (centres undefined) | – | -2.8% (inactive)
22 | Cc1nc(-c2ccc([N+](=O)[O-])cc2)c(-c2ccccc2)o1 | – | -0.124% (inactive)

Row | Compound | Potency | activity change, negative = inhibition
23 | Cc1ccsc1C(=O)NC1CCCCC1C (centres undefined) | – | -4.61% (inactive)
24 | CCOC(=O)c1c(C)[nH]c(C(=O)NCCN2CCOCC2)c1C | – | -1.59% (inactive)
25 | CN(Cc1ccccc1)CC(O)COc1ccc(CNCc2cc3ccccc3s2)cc1 (centres undefined) | – | -0.152% (inactive)
26 | Cc1ccc(NC(=O)Cn2nnc3sc4c(c3c2=O)CCC(C)C4)cc1 (centres undefined) | – | -7.12% (inactive)
27 | CC(C)Oc1ccc(CNC(=O)C2CCN(c3nc4ccccc4n(C)c3=O)CC2)cc1 | – | 1.52% (inactive)
28 | NC(=O)NCCCC(=O)O | – | 0.395% (inactive)
29 | Cn1c(=O)n(C)c2cc(C(=O)Nc3ccc(Br)cc3)ccc21 | 15.1 µM (active) | –
30 | Oc1cccc2ccc(/C=C/c3ccc(Br)s3)nc12 | 6.75 µM (active) | –
31 | COc1ccc(-c2nnc(SC(C)C(=O)NC3CC3)o2)cc1 (centres undefined) | – | -9.71% (inactive)
32 | O=C(Nc1nc2ccccc2s1)c1ccc2c(c1)OCO2 | 0.301 µM (active) | –
33 | Oc1ccc(N=Cc2c(O)ccc3ccccc23)cc1 | 16.9 µM (active) | –
34 | Cc1ccc(C)c(-n2cc(CN3CCN(C(=O)c4ncn[nH]4)CC3)c(-c3ccccc3)n2)c1 | – | -4.47% (inactive)
35 | Cc1ccc(-n2c(C)cc(C(=O)CSc3nnc4ccccn34)c2C)cc1 | 2.13 µM (active) | –
36 | Cc1ccc(NC(=O)C(C)OC(=O)Cc2c[nH]c3ccccc23)cc1S(=O)(=O)N1CCOCC1 (centres undefined) | – | -1.54% (inactive)
37 | COc1ccc(CNC(=O)CN2C(=O)NC3(CCCc4sccc43)C2=O)cc1 (centres undefined) | – | 2.42% (inactive)
38 | CCC1CCCCN1S(=O)(=O)Cc1ccccc1Cl (centres undefined) | – | -1.4% (inactive)
39 | COC(=O)c1ccc(C2C3=C(Nc4nnnn42)c2ccccc2OC3)cc1 (centres undefined) | 6.01 µM (active) | –
40 | CC(=O)c1cc(-c2ccccc2)[nH]c1N1CCCC1 | – | -0.486% (inactive)
41 | Cc1ccc(OCC(=O)Nc2ccccc2C(=O)NC2CC2)cc1 | – | 3.57% (inactive)
42 | Cn1c(CC(=O)NNC(=O)c2ccccc2F)nc2ccccc21 | – | 2.54% (inactive)
43 | COc1ccc(NC2CCCN(C(=O)c3ccncc3)C2)cc1 (centres undefined) | – | 0.516% (inactive)
44 | Cc1nn2c(=O)cc(COC(=O)c3ccccc3NC(=O)COc3ccccc3C)nc2s1 | – | -6.91% (inactive)

Row | Compound | Potency | activity change, negative = inhibition
45 | Cc1ccc(-c2noc(CSc3nnc(-c4cccs4)n3C)n2)cc1 | – | -21.4% (inactive)
46 | O=C(Nc1ccccc1C(=O)O)c1ccc(N2C(=O)C3CC=CCC3C2=O)cc1 (centres undefined) | 4.78 µM (active) | –
47 | Cc1ccc2c(c1)N(C(=O)CCC(=O)NCc1ccccc1F)CC(C)O2 (centres undefined) | – | 2.57% (inactive)
48 | COC(=O)c1ccc(NC(=S)Nc2cccc(C)n2)cc1 | – | -0.516% (inactive)
49 | CC(C)Cn1c(=O)c2ccccc2n2c(CCC(=O)N3CCN(c4cccc(Cl)c4)CC3)nnc12 | – | 4.18% (inactive)
50 | COC(=O)c1ccc(CSc2nc3ccccc3c(=O)n2-c2cccc(OC)c2)o1 | – | 1.87% (inactive)
51 | COc1ccc(CCNC(=O)CCCCn2c(=O)c3ccccc3n(Cc3ccccc3C)c2=O)cc1OC | – | -1.31% (inactive)
52 | Cc1sc2ncnc(SCC(=O)Nc3ccc(CN4CCCC4)cc3)c2c1C | – | 4.55% (inactive)
53 | Cc1ccc(NC(=O)c2cnc(SCC(=O)NCC3CCCO3)n(C)c2=O)cc1 (centres undefined) | 9.53 µM (active) | –
54 | Cc1c(C(=O)NCc2ccccc2)cnn1-c1ccccc1 | – | -24.9% (inactive)
55 | CCC1C(=O)c2ccccc2N(C)C1=O (centres undefined) | – | 3.54% (inactive)
56 | Cc1ccc(CNC(=O)Cn2c(=O)ccc3cc(S(=O)(=O)N4CCCC4)ccc32)cc1 | – | -6.95% (inactive)
57 | Cc1cccc(C(=O)Nc2ccc(-c3nc4ncccc4o3)cc2C)c1 | – | -1.32% (inactive)
58 | COC(=O)c1c(NC(=O)CCCOc2ccccc2)sc2c1CCC(C)C2 (centres undefined) | – | 1.24% (inactive)
59 | COc1cccc(-c2nnc3n(CCc4ccccc4)c(=O)c4ccccc4n23)c1O | – | -4.13% (inactive)
60 | Cc1ccc2cccc(NC(=O)c3cccc4ccccc34)c2n1 | – | -2.45% (inactive)
61 | CCCCC(=O)Nc1nnc(S(=O)(=O)N(C)Cc2ccco2)s1 | – | 1.16% (inactive)
62 | O=C(Nc1ccc(S(=O)(=O)Nc2nccs2)cc1)c1cc(-c2ccncc2)nc2ccccc12 | – | -10.6% (inactive)
63 | COc1ccc2c(Sc3ccc(C)cc3)c(C(=O)NC(C)c3ccccc3)[nH]c2c1 (centres undefined) | – | 3.3% (inactive)
64 | Cc1ccc(C(=O)Nc2nnc(-c3ccncc3)s2)o1 | – | -0.508% [at 2.3 µM] (inactive)
